Assay results taken from PubChem BioAssay AID1159580 (chemical genetic matrix, 2015).
Out of some 5,500 compounds screened, about 2,000 (36%) were called active. About 18% were inconclusive and are not listed. Rule as the data show it: active = normalized growth mostly below about 0.91 (no sharp cut-off); inconclusive = no clear call, values can overlap the other calls; inactive = mostly above about 0.92. This is one part of the list.

Test: chemical genetic growth profiling, strain panel (AID 1159580);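 also: tested at 20 µM; growth read once vehicle control cultures reached saturation at 30 °C; 1 = growth at the plate median or of vehicle wells; lower values mean less growth of the strain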
Conditions: growth OD

Measured: normalized growth

CC(=O)O[C@H]1C[C@@H](OC(C)=O)C(C)(C)C2CC(=O)[C@]3(C)C(CC[C@@]4(C)[C@H](C(=O)O)OC(=O)C5OC543)[C@]21C (stereo partly specified)
inactive: S. cerevisiae deletion strains, locus YJR066W, strain TOR1, active compounds read low 0.96 | S. cerevisiae deletion strains, locus YKL009W, strain mrt4, active compounds read low 0.996 | S. cerevisiae deletion strains, locus YKL068W, active compounds read low 0.988 | S. cerevisiae deletion strains, locus YKL085W, strain MDH1 (second series), active compounds read low 1 | S. cerevisiae deletion strains, locus YKL085W, strain MDH1, active compounds read low 1 | S. cerevisiae deletion strains, locus YKL160W, strain elf1, active compounds read low 0.99 | S. cerevisiae deletion strains, locus YKL190W, strain CNB1, active compounds read low 0.987 | S. cerevisiae deletion strains, locus YKR001C, strain vps1, active compounds read low 1.01 | S. cerevisiae deletion strains, locus YKR026C, strain gcn3, active compounds read low 1 | S. cerevisiae deletion strains, locus YKR091W, strain srl3, active compounds read low 0.978 | S. cerevisiae deletion strains, locus YLL001W, strain dnm1, active compounds read low 1 | S. cerevisiae deletion strains, locus YLL026W, active compounds read low 0.981 | S. cerevisiae deletion strains, locus YLL041C, strain sdh2, active compounds read low 0.989 | S. cerevisiae deletion strains, locus YLR027C, strain aat2, active compounds read low 1 | S. cerevisiae deletion strains, locus YLR039C, strain RIC1, active compounds read low 1.06 | S. cerevisiae deletion strains, locus YLR058C, strain SHM2, active compounds read low 0.985 | S. cerevisiae deletion strains, locus YLR102C, strain apc9, active compounds read low 1 | S. cerevisiae deletion strains, locus YLR113W, strain HOG1, active compounds read low 0.968 | S. cerevisiae deletion strains, locus YLR221C, strain rsa3, active compounds read low 1.01 | S. cerevisiae deletion strains, locus YLR258W, strain gsy2, active compounds read low 0.995 | S. cerevisiae deletion strains, locus YLR262C, strain YPT6 (second series), active compounds read low 0.978 | S. cerevisiae deletion strains, locus YLR262C, strain YPT6, active compounds read low 1.05 | S. cerevisiae deletion strains, locus YLR268W, strain sec22, active compounds read low 0.954 | S. cerevisiae deletion strains, locus YLR320W, strain mms22, active compounds read low 1.02 | S. cerevisiae deletion strains, locus YLR342W, strain FKS1 (second series), active compounds read low 0.972 | S. cerevisiae deletion strains, locus YLR342W, strain FKS1, active compounds read low 1.01 | S. cerevisiae deletion strains, locus YLR357W, strain rsc2, active compounds read low 1 | S. cerevisiae deletion strains, locus YLR370C, strain arc18, active compounds read low 0.981 | S. cerevisiae deletion strains, locus YLR371W, strain rom2, active compounds read low 0.985 | S. cerevisiae deletion strains, locus YLR384C, strain iki3, active compounds read low 0.998 | S. cerevisiae deletion strains, locus YLR418C, strain cdc73, active compounds read low 1.07 | S. cerevisiae deletion strains, locus YML016C, strain PPZ1, active compounds read low 0.976 | S. cerevisiae deletion strains, locus YML032C, strain rad52, active compounds read low 0.981 | S. cerevisiae deletion strains, locus YML120C, strain ndi1, active compounds read low 0.993 | S. cerevisiae deletion strains, locus YML124C, strain tub3, active compounds read low 0.989 | S. cerevisiae deletion strains, locus YMR058W, strain fet3, active compounds read low 0.982 | S. cerevisiae deletion strains, locus YMR078C, strain ctf18, active compounds read low 0.975 | S. cerevisiae deletion strains, locus YMR125W, strain sto1, active compounds read low 0.98 | S. cerevisiae deletion strains, locus YMR129W, active compounds read low 0.976 | S. cerevisiae deletion strains, locus YMR205C, strain PFK2, active compounds read low 1.01 | S. cerevisiae deletion strains, locus YMR223W, strain ubp8, active compounds read low 0.993 | S. cerevisiae deletion strains, locus YMR231W, strain pep5, active compounds read low 0.991 | S. cerevisiae deletion strains, locus YMR307W, strain GAS1, active compounds read low 0.984 | S. cerevisiae deletion strains, locus YNL067W, strain RPL9B, active compounds read low 1.04 | S. cerevisiae deletion strains, locus YNL071W, strain lat1, active compounds read low 1.01 | S. cerevisiae deletion strains, locus YNL128W, strain TEP1, active compounds read low 0.951 | S. cerevisiae deletion strains, locus YNL153C, strain GIM3, active compounds read low 1.02 | S. cerevisiae deletion strains, locus YNL183C, strain NPR1, active compounds read low 0.972 | S. cerevisiae deletion strains, locus YNL209W, strain ssb2, active compounds read low 0.982 | S. cerevisiae deletion strains, locus YNL233W, strain BNI4, active compounds read low 1.03 | S. cerevisiae deletion strains, locus YNL248C, strain rpa49, active compounds read low 0.964 | S. cerevisiae deletion strains, locus YNL250W, strain rad50, active compounds read low 0.993 | S. cerevisiae deletion strains, locus YNL271C, strain bni1, active compounds read low 0.996 | S. cerevisiae deletion strains, locus YNL298W, strain CLA4, active compounds read low 0.99 | S. cerevisiae deletion strains, locus YNL307C, strain MCK1, active compounds read low 0.999 | S. cerevisiae deletion strains, locus YNL322C, strain KRE1 (second series), active compounds read low 1.01 | S. cerevisiae deletion strains, locus YNR049C, strain mso1, active compounds read low 0.972 | S. cerevisiae deletion strains, locus YNR052C, strain pop2, active compounds read low 1.03 | S. cerevisiae deletion strains, locus YOL012C, strain htz1 0.975 | S. cerevisiae deletion strains, locus YOL147C, strain pex11, active compounds read low 0.992 | S. cerevisiae deletion strains, locus YOR001W, strain rrp6, active compounds read low 1.01 | S. cerevisiae deletion strains, locus YOR061W, strain CKA2, active compounds read low 0.964 | S. cerevisiae deletion strains, locus YOR069W, strain VPS5, active compounds read low 0.99 | S. cerevisiae deletion strains, locus YOR070C, strain gyp1, active compounds read low 1 | S. cerevisiae deletion strains, locus YOR080W, strain dia2, active compounds read low 0.983 | S. cerevisiae deletion strains, locus YOR083W, strain WHI5, active compounds read low 1.01 | S. cerevisiae deletion strains, locus YOR106W, strain vam3, active compounds read low 0.982 | S. cerevisiae deletion strains, locus YOR136W, strain idh2, active compounds read low 0.985 | S. cerevisiae deletion strains, locus YOR144C, strain elg1, active compounds read low 0.994 | S. cerevisiae deletion strains, locus YOR184W, strain ser1, active compounds read low 0.968 | S. cerevisiae deletion strains, locus YOR231W, strain MKK1, active compounds read low 1.02 | S. cerevisiae deletion strains, locus YOR265W, strain rbl2, active compounds read low 1 | S. cerevisiae deletion strains, locus YOR270C, strain vph1, active compounds read low 1.02 | S. cerevisiae deletion strains, locus YOR290C, strain snf2, active compounds read low 0.969 | S. cerevisiae deletion strains, locus YOR316C, strain cot1, active compounds read low 0.986 | S. cerevisiae deletion strains, locus YPL051W, strain arl3, active compounds read low 0.99 | S. cerevisiae deletion strains, locus YPL078C, strain atp4, active compounds read low 0.985 | S. cerevisiae deletion strains, locus YPL106C, strain sse1, active compounds read low 1 | S. cerevisiae deletion strains, locus YPL240C, strain hsp82, active compounds read low 0.993 | S. cerevisiae deletion strains, locus YPL256C, strain CLN2, active compounds read low 1.01 | S. cerevisiae deletion strains, locus YPR119W, strain clb2, active compounds read low 0.994 | S. cerevisiae deletion strains, locus YPR141C, strain kar3, active compounds read low 0.986 | S. cerevisiae deletion strains, locus YPR163C, strain tif3, active compounds read low 0.998 | S. cerevisiae deletion strains, locus YPR167C, strain met16, active compounds read low 0.988 | S. cerevisiae deletion strains, strain wtn01, active compounds read low 0.983 | S. cerevisiae strains, strain wild type, active compounds read low 0.974
